Most compounds without a hit are left out; they make up all but 8.1% or so of the library.
ClpP mod = qHTS Assay for Activators of ClpP; purified B. subtilis ClpP, FRET peptide cleavage, 20 min; ATP-dependent Clp protease proteolytic subunit (Bacillus subtilis (strain 168)), P80244; AID 651965, 2013; 1.9% of 340,000 active; Potency, µM (titrated, usually from 57.5 µM), without a hit: top-dose activity change, negative = active; active = well fitted falling curve with a large enough effect; inconclusive = small, poorly fitted or top-dose-only effect; inactive = no such curve, though single readings can be large or run the other way; also: the source files actives as falling curves though it sought activators and does not explain the sign; nearly all actives have a fitted effect of over 65% in size
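Purified B. subtilis ClpP, 10 microg/mL final in Tris/HCl pH8 with KCl, BSA, glycerol and Tween-20, cleaved an Abz/nitrotyrosine-quenched decapeptide. Fluorescence (ex 320, em 430) was read at 0 and 20 min at room temperature. Delta was normalized to 5.8 microM ADEP and DMSO/no-enzyme controls.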
RORg inh = qHTS for inhibitors of ROR gamma transcriptional activity. Nuclear receptor ROR-gamma (Mus musculus), P51450. Drosophila S2 Gal4-RORgamma UAS-luciferase reporter, 20 h. Potency, µM (top dose mostly 53.6 µM), for the others: at the highest dose activity change, negative = inhibition, actives largely listed as inhibitors. 5.4% of 310,000 active; also: % is scaled to controls: 0 for no effect and ±100 for the full control effect; nearly all actives have a fitted effect of over 60% in size
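Schneider cells (Drosophila), stable Gal4 DBD–ROR gamma + UAS-luc; 1 hr cmpd preincubation; Cu2+ induction 700 uM final; 20 hr ambient; luminescence.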
PINK1 expr mod = A Quantitative High throughput Screen to Identify Chemical Modulators of PINK1 Expression; PINK1 immunofluorescence, high-content cytometry, 24 h; Potency, µM (highest dose often 76.6 µM), for the others: at the top dose activation (PINK1 increase), usual class: activators; 0.2% of 410,000 active; active = well fitted activation curve with a large enough effect; inconclusive = small, poorly fitted or top-dose-only effect; cell line not stated here; also: % of control where 0% means no effect; nearly all actives have a fitted effect of over 65% in size
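Compound titrations (5 concentrations, 24 h) on a stable cell line; DMSO and CCCP controls. Endpoint: fixed-cell PINK1 immunofluorescence with mitochondrial, cell and nuclear markers, scanned by microplate cytometer.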
Gal4-VP16 FLuc = VP16 counterscreen qHTS for inhibitors of ROR gamma transcriptional activity | Drosophila S2 Gal4-VP16 UAS-luciferase, luminescence, 20 h | Potency, µM (titrated, usually from 53.6 µM), for inactives: at the top dose activity, negative = inhibition, most hits filed as inhibitors | 3.5% of 310,000 active | AID 2546, 2010;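 also: Gal4-VP16 expression switched on by copper sulfate through the metallothionein promoter; % is scaled to controls: 0 for no effect and ±100 for the full control effect; nearly all actives have a fitted effect of over 50% in size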
Sfp PPTase inh = qHTS Assay for Inhibitors of Bacillus subtilis Sfp phosphopantetheinyl transferase (PPTase); 4'-phosphopantetheinyl transferase ffp (Bacillus subtilis), Q9F4F7; Biochemical Sfp PPTase activity, qHTS; Potency, µM, for inactives: largest response in the series, negative = inhibition, most hits filed as inhibitors; 3.5% of 310,000 active;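 also: the enzyme is Sfp with the accession as filed and its product quenches rhodamine fluorescence; 0% = enzyme reaction without inhibitor and -100% = no enzyme wells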
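Reaction rates are the 30-min fluorescence difference (ex 525, em 598 nm) in wells containing 15 nM Sfp, 5 uM rhodamine-CoA and 12.5 uM BHQ-2-YbbR at pH 7.6 with 10 mM MgCl2.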
Epigenetic derep = Quantitative High-Throughput Screen for Regulators of Epigenetic Control | murine LDR cells, GFP reporter derepression, 30 h | Potency, µM (titrated, usually from 53.9 µM), for inactives: at the top dose GFP activation, usual class: activators | 0.2% of 280,000 active | AID 1865, 2009; also: % of control where 0% means no effect; nearly all actives have a fitted effect of over 60% in size
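In this reporter-derepression format, murine cells bearing a silenced integrated CMV-GFP locus incubate with test compound (30 h, 37 C), then are washed and imaged; fluorescent objects of 20–120 um count as induced cells.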
* hit, by the source's call; [ ] = dose if it differs, or a comment. Unless noted, calls follow the shape of the dose curve; as a rule, active = well fitted curve in the direction sought with a large enough effect; inconclusive = small, poorly fitted or top-dose-only effect, or another doubt; inactive = no such curve, though single readings can be large; an effect the other way counts as inactive or inconclusive. Potency is read from the fitted curve at half-maximal effect.

For Cc1ccc2oc(C(=O)N(C)Cc3ccon3)c(C)c2c1 the results were ClpP mod -3%, RORg inh 13%, PINK1 expr mod 2%, Gal4-VP16 FLuc -13% and Sfp PPTase inh 4%.
For Cc1ccc2nc(C)c(C(=O)N/N=C/c3cccs3)n2c1 the results were ClpP mod -5%, RORg inh 11µM*, PINK1 expr mod 5%, Gal4-VP16 FLuc -2%, Sfp PPTase inh 9% and Epigenetic derep 2%.
Screening COC(=O)/C=c1/sc2nc3ccccc3n2c1=O returned ClpP mod 1%, RORg inh -36%, PINK1 expr mod -1%[38.3 µM], Gal4-VP16 FLuc 3%, Sfp PPTase inh 11µM* and Epigenetic derep 10%.
CCc1ccc(OCC(=O)Nc2cc(-c3ccc(C)cc3)no2)cc1 was read as ClpP mod 1%, PINK1 expr mod 6% and Epigenetic derep -2%.
`CCn1cc(C(=O)O)c(=O)c2cnc(N3CCN(C(=S)NC(=O)c4ccc(Cl)cc4)CC3)nc21` gave ClpP mod -1%, RORg inh 1µM*, PINK1 expr mod 1%, Gal4-VP16 FLuc -1%, Sfp PPTase inh 28% and Epigenetic derep -2%.
Screening CN(C)CCCN(C(=O)c1ccc(S(=O)(=O)N2CCc3ccccc3C2)cc1)c1nc2c(F)cc(F)cc2s1 returned PINK1 expr mod 1%.
`O=C(CCS(=O)(=O)c1cc(Br)cc2c1N(C(=O)C1CC1)CC2)N1CCN(c2ccccc2)CC1` gave ClpP mod -3%, PINK1 expr mod 0% and Epigenetic derep 1%.
For CN(C)CCCN(C(=O)COc1ccc(Cl)cc1)c1nc2cc3c(cc2s1)OCCO3 the results were ClpP mod -5% and PINK1 expr mod -2%.
`Fc1cccc(-n2ncc3c2ncn2nc(COc4ccc(Cl)cc4)nc32)c1` gave ClpP mod -1%, PINK1 expr mod 1% and Epigenetic derep 6%.
CN1CCN(C(=O)c2ccc(S(=O)(=O)c3ccc(Br)cc3)cc2)CC1 was read as ClpP mod 1%, RORg inh -2%, PINK1 expr mod 0%, Gal4-VP16 FLuc -6%, Sfp PPTase inh 5% and Epigenetic derep -2%.
`CCOC(=O)NC(=O)COC(=O)CCCSc1nc2ccccc2s1` gave ClpP mod 0%, RORg inh 7.1µM*, PINK1 expr mod 1%, Gal4-VP16 FLuc 8.9µM*, Sfp PPTase inh 0% and Epigenetic derep -1%.
COc1cccc(N/N=C/c2cccc(Br)c2O)c1 was read as RORg inh inconclusive, PINK1 expr mod 14%, Gal4-VP16 FLuc -16%, Sfp PPTase inh 2% and Epigenetic derep 1%.
O=C1C(Cl)=C(Nc2ccccc2O)C(=O)N1c1ccccc1 was read as ClpP mod 1%, RORg inh 0%, PINK1 expr mod -3%, Gal4-VP16 FLuc 0%, Sfp PPTase inh 22µM* and Epigenetic derep 4%.
COC(=O)c1cc2oc3ccccc3c2n1CC(=O)Nc1ccccc1OC was read as ClpP mod -22%, RORg inh 4%, PINK1 expr mod 10%, Gal4-VP16 FLuc 7%, Sfp PPTase inh 17% and Epigenetic derep 0%.
Screening CC1(C)Nc2cccc3c(N=Nc4ccc(N=Nc5ccccc5)c5ccccc45)ccc(c23)N1 returned ClpP mod -24% and PINK1 expr mod 1%.
Screening CCOC(=O)C1CCC(CN(Cc2ccc(OC)cc2)S(=O)(=O)c2ccc(F)c(C(=O)Nc3ccc(C)c(C)c3)c2)CC1 (stereo unspecified) returned ClpP mod 0%, PINK1 expr mod 2% and Epigenetic derep 2%.
`CCC(=O)NNc1nc2c(C)cc(C)cc2s1` gave RORg inh 13µM*, PINK1 expr mod 3%, Gal4-VP16 FLuc inconclusive, Sfp PPTase inh -6% and Epigenetic derep -2%.
`COCC(=O)Nc1nc2n(n1)C(c1ccc(Cl)cc1)CC(c1ccc(OC)cc1)N2` (stereo unspecified) gave ClpP mod inconclusive, RORg inh -18%, PINK1 expr mod -2%, Gal4-VP16 FLuc 2%, Sfp PPTase inh -27% and Epigenetic derep 1%.
`O=C(NN=C1CCCC1)c1sc2ccccc2c1Cl` gave RORg inh 11µM*, PINK1 expr mod -2%, Gal4-VP16 FLuc inconclusive, Sfp PPTase inh 10% and Epigenetic derep 0%.
For O=C(O)COc1ccccc1C=NNC(=O)c1ccc(NS(=O)(=O)c2cccs2)cc1 the results were ClpP mod -1% and PINK1 expr mod 1%.
CCOc1ccccc1NC(=O)C(NCCc1ccc(OC)cc1)c1ccccc1 (stereo unspecified) was read as ClpP mod -1%, RORg inh 7%, PINK1 expr mod -1%, Gal4-VP16 FLuc -6% and Sfp PPTase inh inconclusive.
`CSc1cccc(NC(=S)NCCCN2CCN(c3ccc(F)cc3)CC2)c1` gave RORg inh 6.3µM*, PINK1 expr mod 0%, Gal4-VP16 FLuc inconclusive, Sfp PPTase inh 14% and Epigenetic derep -4%.
For c1csc(CNc2cc(-c3ccoc3)ncn2)c1 the results were RORg inh 34%, PINK1 expr mod 0%, Gal4-VP16 FLuc 13% and Sfp PPTase inh 32µM*.
`CCc1ccc(-n2c(=O)c3c4c(sc3n(CC(=O)NC(C)CC)c2=O)CCCC4)cc1` (stereo unspecified) gave ClpP mod -2%, PINK1 expr mod 0% and Epigenetic derep -1%.
`N#C/C(=C(/O)CSc1nnc(Cc2cccs2)n1C1CCCCC1)c1nc2ccccc2[nH]1` gave ClpP mod -4%, RORg inh -23%, PINK1 expr mod 0%, Gal4-VP16 FLuc 0%, Sfp PPTase inh -9% and Epigenetic derep 2%.
`CCCCNC(=S)NC(=O)c1ccc(Cl)cc1Cl` gave ClpP mod 4%, RORg inh 16µM*, PINK1 expr mod 12%, Gal4-VP16 FLuc inconclusive, Sfp PPTase inh 6% and Epigenetic derep 0%.
For O=C(NC(=S)Nc1ccccc1N1CCN(C(=O)c2ccccc2)CC1)c1ccccc1F the results were ClpP mod 32µM*, RORg inh 13µM*, PINK1 expr mod 0%, Gal4-VP16 FLuc inconclusive and Sfp PPTase inh 1%.
For CN(C1CCCCC1)S(=O)(=O)c1ccc(NC(=O)C2CCCCC2C(=O)O)cc1 (stereo unspecified) the results were ClpP mod 32µM*, RORg inh 0%, PINK1 expr mod -2%, Gal4-VP16 FLuc 2%, Sfp PPTase inh 11% and Epigenetic derep -1%.
For Cc1cccc(N=C2NC(=O)/C(=C/C=C/c3ccco3)S2)c1 the results were ClpP mod -3%, RORg inh inconclusive, PINK1 expr mod 9%, Gal4-VP16 FLuc inconclusive, Sfp PPTase inh 50µM* and Epigenetic derep 0%.

Screening results: PubChem BioAssay, National Center for Advancing Translational Sciences (NCATS)
